Screening results deposited in PubChem BioAssay by several laboratories.
The list is not random: actives were taken first. Their share in the collection is about 2.7%.
SENP8 block-1 = blocks the human protease SENP8 | inhibition, % at 10 µM | purified SENP8, Z-RLRGG-aminoluciferin cleavage, luminescence | AID 2540 | Q96LD8 | hit rate 1.2% among 330,000; in the data active = inhibition above about 50%
Target sequence (Q96LD8 whole entry, looked up): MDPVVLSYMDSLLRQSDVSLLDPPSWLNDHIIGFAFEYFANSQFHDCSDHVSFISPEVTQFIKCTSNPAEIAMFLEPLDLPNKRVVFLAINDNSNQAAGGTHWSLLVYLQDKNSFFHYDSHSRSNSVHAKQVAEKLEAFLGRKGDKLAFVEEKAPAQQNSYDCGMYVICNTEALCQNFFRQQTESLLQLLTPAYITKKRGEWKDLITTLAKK
SENP7 block = SENP7 protease inhibition | inhibition, % at 5 µM | hit rate 1.5% among 330,000 | recombinant SENP7, Z-RLRGG-aminoluciferin luminescence, 40 min;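 active = inhibition above about 50% at the single test dose, limit read from the data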;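 note: plate controls were DMSO with enzyme for no effect and no enzyme buffer wells for full effect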
Target sequence (Q9BQF6 706-1050 limits assumed): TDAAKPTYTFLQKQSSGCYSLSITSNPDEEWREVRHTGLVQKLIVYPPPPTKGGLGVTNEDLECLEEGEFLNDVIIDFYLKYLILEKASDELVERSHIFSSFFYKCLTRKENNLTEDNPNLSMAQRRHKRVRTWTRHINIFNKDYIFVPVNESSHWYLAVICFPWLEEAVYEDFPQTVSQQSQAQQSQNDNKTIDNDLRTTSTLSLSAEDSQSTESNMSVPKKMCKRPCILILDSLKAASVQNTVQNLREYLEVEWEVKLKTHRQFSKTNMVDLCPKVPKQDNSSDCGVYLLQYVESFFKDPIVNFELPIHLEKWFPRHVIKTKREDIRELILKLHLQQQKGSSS
SENP8 block-2 = SENP8 (human) protease inhibition | Q96LD8 | recombinant SENP8, Nedd8 substrate fluorescence | inhibition, % at 20 µM | hit rate 0.64% among 360,000; in the data active = inhibition mostly above about 40%, no sharp cut-off; inactive = mostly below about 27%
HSP90 refold inh = inhibitors of HSP90 luciferase refolding in rabbit reticulocyte lysate; luciferase refolding luminescence, 3 h; inhibition, % at 5.6 µM; hit rate 0.91% among 290,000; AID 1789;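 active = inhibition above the screen-wide mean plus 3 SD, computed separately per campaign, cut at about 16% in these data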;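 note: 0% = DMSO wells and 100% = 60 µM geldanamycin wells; inhibitors lower the luminescence because luciferase stays unfolded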
SENP6 block = inhibitors of human SENP6 protease. Q9GZR1. Recombinant SENP6 catalytic domain, aminoluciferin luminescence. inhibition, % at 10 µM. hit rate 1.8% among 330,000. AID 2599;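 active = inhibition above about 50% at the single tested dose, limit read from the data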;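 note: plate controls were DMSO wells with enzyme for no effect and DMSO wells lacking enzyme for full effect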
SENP8 confirm = confirmation of human SENP8 protease inhibitors | hit rate 40% among 6,200 | inhibition, % at 12.5 µM | shares compounds with SENP7 block | Recombinant SENP8, Z-RLRGG-aminoluciferin luminescence, 60 min;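 active = mean inhibition across replicates above about 50%, limit read from the data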
SENP6 confirm = human SENP6 inhibition, confirmed. recombinant SENP6, Z-RLRGG-aminoluciferin luminescence. AID 488915. hit rate 58% among 6,200. shares compounds with SENP7 block. inhibition, % at 12.5 µM
SENP7 confirm = confirmation of human SENP7 protease inhibitors; shares compounds with SENP7 block; recombinant SENP7, Z-RLRGG-aminoluciferin luminescence, 40 min; inhibition, % at 12.5 µM; hit rate 69% among 6,200
Casp3 select = inhibits human caspase-3 in SENP selectivity test. purified caspase-3, Z-DEVD-aminoluciferin luminescence, 60 min. inhibition, % at 12.5 µM. shares compounds with SENP7 block. hit rate 60% among 6,200;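 active = mean inhibition above about 50%, limit read from the data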;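 note: plate controls were enzyme with DMSO for no effect and wells without caspase-3 for full effect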
SENP luc ctr = interferes with luciferase luminescence in SENP counter-screen | shares compounds with SENP7 block | Pre-incubated SENP8/Z-RLRGG-aminoluciferin, luciferase luminescence interference | inhibition, % at 12.5 µM | hit rate 39% among 6,200 | AID 488919;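 active = mean inhibition above about 50% when retested at one dose, limit read from the data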;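 note: plate controls were DMSO wells with completed reaction for no effect and substrate without enzyme for full effect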
* = called active by the depositor; i = inactive; . = no result shown.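 Rule for the calls, unless noted: active = mean inhibition above about 50% in the one-dose retest (limit read from the data); inactive = the rest.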

SMILES	SENP8 block-1	SENP7 block	SENP8 block-2	HSP90 refold inh	SENP6 block	SENP8 confirm	SENP6 confirm	SENP7 confirm	Casp3 select	SENP luc ctr
CCSc1nn2c(=O)c3ccccc3nc2s1	24	30	17	3	58*	39	36	70*	76*	47
O=C(Nc1cccc(Cl)c1)Nc1ccccc1C(=O)NCc1ccco1	68*	76*	-404	0	73*	14	47	96*	43	46
O=C(Nc1ccc(N2CCOCC2)cc1)c1ccc(Br)o1	33	50	4	14	45	.	.	.	.	.
Cc1cc[n+](C2=C([O-])c3ccccc3C(=O)/C2=N\S(=O)(=O)c2cccs2)cc1C	39	16	29	8	60*	18	30	11	1	3
Cc1ccc(C)c(NC(=S)c2ccccn2)c1	-10	2	12	2	11	.	.	.	.	.
Cc1cccc(-n2ncc3c(N(C)C4CCCCC4)ncnc32)c1	68*	60*	-3	.	67*	-12	-7	-4	1	19
Cc1cccc(-c2nc(=S)c3c(o2)CCCC3)c1	52*	72*	5	-1	62*	52*	49	76*	43	51*
N/C(=N/OC(=O)c1ccccc1Cl)c1nonc1N	96*	99*	-1	-3	97*	100*	101*	104*	99*	98*
COc1cc(CNc2ccc(O)cc2)cc(Br)c1OCc1ccccc1F	-5	60*	19	0	23	1	4	-3	-2	1
CCc1ccc(C(=O)NC(=S)Nc2ccc(N3CCOCC3)cc2)cc1	-7	-3	19	1	0	.	.	.	.	.
Cc1nn(-c2ccccc2)c(C)c1/C=N/Nc1nc2ccccc2[nH]1	74*	75*	-294	7	39	84*	84*	94*	74*	83*
Clc1ccccc1/C=C/c1nc(-c2cccnc2)no1	69*	77*	6	14	88*	56*	68*	89*	56*	12
Cc1csc(NC(=O)c2ccccc2C(=O)O)n1	-29	-2	8	8	-2	.	.	.	.	.
O=C(NCc1ccc2c(c1)OCO2)c1cnc2ccccn2c1=O	-3	6	-48	-2	12	.	.	.	.	.
COc1ccc(/C=C(/NC(=O)c2ccccc2OC)C(=O)Nc2ccc(C(=O)O)cc2)cc1	-2	-5	-6	-2	-7	.	.	.	.	.
Cc1ccc(S(=O)(=O)/N=C2\C=C(Nc3ccc(O)cc3)C(=O)c3ccccc32)cc1	90*	64*	80*	.	84*	90*	95*	86*	94*	9
Cc1ccc(C(=O)C2=C(O)C(=O)N(Cc3cccnc3)C2c2cccc(Oc3ccccc3)c2)o1 (stereo not drawn)	4	-3	.	2	12	.	.	.	.	.
Cc1cccc(/C=C2\CCC(=C3SCCCS3)C2=O)c1	93*	92*	17	14	91*	20	22	5	23	-6
COc1cccc(C(=O)NC(=S)Nc2ccc(N(C)C)cc2)c1	32	28	19	0	57*	48	57*	78*	39	24
COc1ccc2cc3cc(C(=O)N4CCN(C5CCCCC5)CC4)oc3nc2c1	-2	3	-442	3	4	.	.	.	.	.
COc1ccc(Cl)cc1NC(=O)c1cnc2sccn2c1=O	-8	-15	-309	-7	-12	.	.	.	.	.
Cc1ccc(/C=C/C(=O)NC2=NCCS2)cc1	3	7	12	9	12	.	.	.	.	.
Cc1ccc(-c2csc(NC(=O)COC(=O)c3cccc(S(=O)(=O)N4CCOCC4)c3)n2)cc1	0	36	.	-10	51*	52*	51*	83*	70*	53*
Oc1ccc(COCc2ccccc2)c2cccnc12	-5	0	18	1	7	.	.	.	.	.
Cc1ccc(/C=C/C(=O)c2c(C)nc3ccccn23)cc1	-18	103*	7	-6	16	32	19	33	5	22
SMILES	SENP8 block-1	SENP7 block	SENP8 block-2	HSP90 refold inh	SENP6 block	SENP8 confirm	SENP6 confirm	SENP7 confirm	Casp3 select	SENP luc ctr
O=C(/C=C/c1ccc(O)c(O)c1)c1ccc(S(=O)(=O)N2CCCCCC2)cc1	-9	-3	27	-2	-22	.	.	.	.	.
CCOC(=O)COc1ccc2ccccc2c1/C=C/[N+](=O)[O-]	.	.	-9	1	.	.	.	.	.	.
CCOc1ccc(NC(=O)c2c(N)n(C)c(=O)[nH]c2=O)cc1	20	48	23	.	58*	15	12	23	27	2
O=C1/C(=C/c2ccco2)Cc2ccccc21	33	2	-34	-1	66*	48	67*	90*	72*	29
CCOC(=O)C(/C(N)=N/C(=O)Nc1ccccc1)=C(\C)O	44	1	11	3	64*	16	57*	88*	80*	8
CC(=O)NS(=O)(=O)c1ccc(N=c2ssc3c2-c2cc(C)ccc2NC3(C)C)cc1	0	-18	23	0	0	.	.	.	.	.
COc1ccc(/C=C2/SC(=S)N(CCC(=O)O)C2=O)cc1	98*	85*	13	8	98*	98*	100*	104*	65*	81*
COc1cc(/C=C(\C#N)c2nc(-c3cc4ccccc4oc3=O)cs2)ccc1O	1	3	-88	-2	-4	.	.	.	.	.
Oc1cccc2ccc(/C=C/c3c(F)cccc3Cl)nc12	85*	94*	-33	-4	95*	23	60*	37	64*	4
COc1ccc2nc(-c3ccco3)c(-c3ccco3)nc2c1	22	4	-200	3	23	.	.	.	.	.
Cc1ccc(NC(=O)c2ccco2)cc1C	32	65*	21	-3	67*	50*	48	80*	73*	52*
COc1ccc(-c2cc(C)no2)cc1S(=O)(=O)N1CCCN(Cc2ccccc2Cl)C1	-6	3	8	4	14	.	.	.	.	.
CC(C)[C@@H]1Cc2[nH][nH]c(=O)c2[C@H](C)O1	.	.	6	.	.	.	.	.	.	.
N/C(=N\OC(=O)c1ccccc1Cl)c1cccnc1	41	57*	11	-2	65*	56*	54*	82*	79*	64*
CCc1ccc2oc(-c3cc(N)ccc3Cl)nc2c1	92*	95*	i	2	95*	95*	97*	101*	82*	78*
